Screens as filed in PubChem BioAssay.
The list is not random: actives were taken first. Their share in the collection is about 18%.
TDP1 inh: blocks human tyrosyl-DNA phosphodiesterase 1. Potency, µM (doses to about 130 µM), for inactives: top-dose activity change, negative = inhibition, hits mostly inhibitors. recombinant TDP1, AlphaScreen DNA substrate cleavage. AID 485290. 0.28% of 350,000 active; further: potency means the concentration at half of the fitted maximal effect; nearly all actives have a fitted effect of over 40% in size
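E. coli-derived human Tdp1, 1 nM final. Cpd preinc 15 min RT; substrate 15 nM final, 5 min RT; AS bead mix 10 ug/ml final, 10 min RT. Signal loss = tyrosine-FITC cleavage. No-enzyme wells = max signal.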
IL-1B inflam inh: inhibitors of inflammasome signaling (IL-1 beta secretion); THP-1 LPS/ATP IL-1B secretion, AlphaLISA, 16 h; hits give low values; activity change, % at 57.5 µM; 4.7% of 360,000 active; in the data active means activity change below about -50%; inconclusive means mostly about -30% to -49%
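THP-1 cells pretreated 1 hr with compounds (up to 57.5 uM final), then stimulated with LPS (250 ng/mL final) plus ATP (1.25 mM final); secreted IL-1B measured by AlphaLISA after 16 hr, decreased signal indicating inhibition.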
Six1-Eya2 blk: blocks human Six1 binding to Eya2 | Q15475+O00167 | AID 651725 | 0.56% of 360,000 active | activity change, % (no concentration beside the values) | AlphaScreen GST-Six1/His-Eya2 binding, biochemical; hits give low values; in the data active means activity change below about -65%; inconclusive means mostly about -30% to -63%
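AlphaScreen with GST-Six1 and His-Eya2 (5X mix: 250 nM and 500 nM), glutathione donor and nickel acceptor beads; buffer 50 mM Tris pH 8.0, 300 mM NaCl, 1 mM TCEP; 1 h at 37 C in the dark.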
DT40 TDP1 no CPT: qHTS for Inhibitors of human tyrosyl-DNA phosphodiesterase 1 (TDP1): qHTS in cells in absence of CPT. DT40 Tdp1-/- hTDP1 cells, no CPT, ATP luminescence, 48 h. Potency, µM (top dose mostly 46.2 µM), without a hit: at the highest dose activity change, negative = growth inhibition, most hits filed as inhibitors. 15% of 420,000 active. AID 686978, 2013; further: potency means the concentration at half of the fitted maximal effect; nearly all actives have a fitted effect of over 55% in size
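Compound effects on proliferation are scored in DT40 Tdp1-/-;hTDP1 cells in the absence of CPT. ATP levels (CellTiter-Glo luminescence) are recorded after a ≥48 hr, 37 °C incubation.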
TDP1 cell CPT: growth inhibition of DT40 Tdp1-/-;hTDP1 cells with camptothecin (screen for TDP1 inhibitors) | chicken DT40 Tdp1-/-;hTDP1 cells + 20 nM CPT, ATP luminescence, 48 h | Potency, µM (series often up to 46.2 µM), for inactives: at the highest dose activity change, negative = growth inhibition, usual class: inhibitors | AID 686979 | 12% of 420,000 active; further: potency means the concentration at half of the fitted maximal effect; nearly all actives have a fitted effect of over 55% in size
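Chicken DT40 Tdp1-/- cells stably complemented with human TDP1 were seeded at 400 cells/well in medium containing 20 nM camptothecin, exposed to pin-transferred compounds, and grown at 37 °C for at least 48 hr. Viability was read as ATP luminescence.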
CtBP-E1A inh: CtBP/E1A binding inhibition; activity change, % (test concentration not listed); 0.49% of 340,000 active; AlphaScreen GST-E1A/His-CtBP binding, 1536-well; hits give low values; in the data active means activity change below about -65%; inconclusive means mostly about -30% to -63%
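Steps: dispense buffer (Tris pH 8.0, NaCl 300 mM, TCEP 1 mM, BSA, Tween 20); add 5X protein mix (GST-E1A, His-CtBP, 125 nM each); pin 23 nL compound; 2 h at 37 °C, dark; add 5X beads (50 ug/mL); 1 h; read.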
* = called active by the depositor; ? = inconclusive; · = no result given; [ ] = remark or other dose. Unless noted, the call rests on the fitted dose curve; in most records, active means well fitted curve in the direction sought with a large enough effect; inconclusive means small, poorly fitted or top-dose-only effect, or another doubt; inactive means no such curve, though single readings can be large; an effect the other way counts as inactive or inconclusive. On the % scale 0 is the no-effect control and ±100 the full control effect.

SMILES	TDP1 inh	IL-1B inflam inh	Six1-Eya2 blk	DT40 TDP1 no CPT	TDP1 cell CPT	CtBP-E1A inh
O=C(COC(=O)c1ccccc1NS(=O)(=O)c1cc([N+](=O)[O-])ccc1Cl)c1ccccc1	3%	·	·	·	·	·
CCCN(Cc1cc2cc(OC)ccc2[nH]c1=O)C(=O)c1ccncc1	5%	48	6	16µM*	?	-3
CCc1nnc(NC(=O)C2CCCN2C(=O)Nc2ccc(C)cc2)s1 (centres undefined)	·	-2	6	-1%	-8%	4
Cc1ccc2c(CNCCc3ccco3)c(C(=O)O)n(Cc3ccc(F)cc3)c2c1	5%	·	·	26µM*	21µM*	·
COc1ccc(NC(=S)NCCCN2CCCC2=O)c(OC)c1	0%	-5	3	18%	20%	-3
S=C1NC=NC2N=CNC12 (centres undefined)	14µM*	·	·	·	·	·
CCOc1cc(CNc2ncc(-c3ccc(OC)cc3)n2C)ccc1O	10%	-19	-15	18µM*	?	-21
CC(C)c1cnc2c(c1SCC(=O)Nc1cccc(F)c1)c(=O)n(C)c(=O)n2C	3%	·	·	15µM*	?	·
COc1ccc(CN2C(=O)C(C)Oc3ccccc32)cc1 (centres undefined)	·	-3	-4	?	-1%	·
CNCCC=C1c2ccccc2CCc2ccccc21	-3%	-64*	3	21µM*	9.2µM*	-1
CCc1cc2c(C)cc(=O)oc2cc1Oc1ncccc1[N+](=O)[O-]	0%	·	·	·	·	·
COc1ccc(NC(=O)Nc2cccnc2)cc1	5%	0	1	?	-12%	11
Cc1ccc(NC(=O)CCC(=O)c2cccs2)cc1	4%	5	4	6%	-13%	-1
COc1ccc(-c2cccc(NS(=O)(=O)c3cccs3)c2)nn1	-1%	·	·	?	?	·
Cn1c(C(F)(F)F)nc2c(=O)oc3ccccc3c21	0%	-1	0	-13%	9%	1
O=C(NC1CCCCC1)N1CCC(c2nc(-c3ccc(S(=O)(=O)N4CCCC4)cc3)no2)CC1	-2%	20	4	9.2µM*	10µM*	-5
CC(=O)Oc1ccccc1/C=C/c1nc2ccccc2c(=O)o1	·	14	-25	?	-16%	-21
CC(=O)N1CCN(c2ccccc2NC(=O)c2ccc(-c3cccc([N+](=O)[O-])c3)o2)CC1	5%	-11	-18	16µM*	23µM*	-2
CC(C)=CCCC(C)CCO (centres undefined)	0%	0	1	?	-25%	1
Brc1cc2c(cc1/C=N/Nc1nc(N3CCCC3)nc(N3CCOCC3)n1)OCO2	6%	?	-17	16µM*	26µM*	-6
CCCNc1ncnc2onc(C)c12	3%	11	-6	?	-21%	·
COc1ccc2c(c1OC)c(=O)n1c3ccc(OC(C)C(=O)NCCCN4CCOCC4)cc3c3ccnc2c31 (centres undefined)	·	?	-6	6.5µM*	13µM*	-6
C[C@@H]1CN([C@H](C)CO)S(=O)(=O)c2ccc(Br)cc2O[C@H]1CN(C)C(=O)C1CCCCC1	·	11	16	13µM*	26µM*	4
CC[C@@]1(O)CC2CN(CCc3c([nH]c4ccccc34)[C@](C(=O)OC)(c3cc4c(cc3OC)N(C)C3[C@@](O)(C(=O)OC)C(OC(C)=O)[C@]5(CC)C=CCN6CC[C@@]43C65)C2)C1 (some centres undefined)	12%	·	·	·	·	·
O=C(/C=C/c1c[nH]c2ccccc12)c1ccccc1	0%	5	1	?	21µM*	7
